Screens: PubChem, National Center for Advancing Translational Sciences (NCATS)
The list is not random: actives were taken first. Their share in the collection is about 7.5%.
KinaseGlo FLuc = Kinase-Glo luciferase inhibition (counter-screen); Q27757; Kinase-Glo luciferase, ATP luminescence, 8 min; Potency, µM (doses to about 38.3 µM), without a hit: at the top dose activity change, negative = inhibition, usual class: inhibitors; hit rate 0.28% among 200,000; AID 1379; also: % is scaled to controls: 0 for no effect and ±100 for the full control effect; nearly all actives have a fitted effect of over 60% in size
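Light output from Kinase-Glo luciferase with luciferin and 10 uM ATP in 50 mM imidazole pH 7.2, KCl, MgCl2, Tween 20, BSA; compound pin-delivered, 8-min ambient incubation, then luminescence read.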
Rab9 prom act = Rab9 promoter activation | Huh7 Rab9 promoter-luciferase reporter, luminescence, 24 h | Potency, µM (highest dose often 9.22 µM), without a hit: at the highest dose activation, negative = inhibition, usual class: activators | hit rate 2.8% among 320,000 | AID 485297; also: % of control where 0% means no effect; nearly all actives have a fitted effect of over 60% in size
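Luminescence read-out: Huh7 cells stably expressing Rab9-luciferase, treated 24 h with compound at 37 °C, then lysed with luciferase reagent for 10 min at ambient before reading.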
FLuc counter = firefly luciferase modulation, counter-screen for miR-21 project | purified FLuc, Km substrates, luminescence inhibition | Potency, µM (top dose mostly 57.5 µM), for inactives: at the highest dose activity change, negative = inhibition, most hits filed as inhibitors | hit rate 6.9% among 360,000 | AID 588342;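 also: plate controls were vehicle for no effect and reference inhibitor for full effect; nearly all actives have a fitted effect of over 55% in size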
Target sequence (P08659 whole entry, looked up): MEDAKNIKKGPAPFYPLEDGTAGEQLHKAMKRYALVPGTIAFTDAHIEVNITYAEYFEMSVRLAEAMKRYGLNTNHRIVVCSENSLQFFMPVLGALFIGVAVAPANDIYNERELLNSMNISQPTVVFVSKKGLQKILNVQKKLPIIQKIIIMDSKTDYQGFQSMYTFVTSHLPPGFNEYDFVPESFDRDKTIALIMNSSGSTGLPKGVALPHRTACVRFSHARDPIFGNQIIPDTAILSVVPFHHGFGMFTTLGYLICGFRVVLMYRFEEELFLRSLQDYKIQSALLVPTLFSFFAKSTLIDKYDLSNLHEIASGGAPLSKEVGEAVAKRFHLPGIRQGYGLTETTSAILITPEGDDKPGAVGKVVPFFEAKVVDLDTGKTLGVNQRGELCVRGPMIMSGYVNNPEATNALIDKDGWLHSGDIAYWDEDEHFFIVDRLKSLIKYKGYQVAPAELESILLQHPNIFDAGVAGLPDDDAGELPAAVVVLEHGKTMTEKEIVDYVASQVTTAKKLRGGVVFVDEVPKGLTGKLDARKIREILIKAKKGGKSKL
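Biochemical qHTS of compounds, final roughly 60 µM downward over six points, against 10 nM purified firefly luciferase using Km concentrations of substrates (10 uM D-luciferin, 10 uM ATP) in Tris acetate pH 7.5 buffer; luminescence output.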
NPC1 promoter act = activates the NPC1 promoter. Huh7 NPC1 promoter luciferase reporter, 24 h. Potency, µM (titrated, usually from 9.22 µM), for the others: at the highest dose activation, hits mostly activators. hit rate 2.4% among 320,000; also: % of control where 0% means no effect; nearly all actives have a fitted effect of over 60% in size
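Luminescence read-out of NPC1 promoter-driven luciferase in stably transfected Huh7 cells; compounds delivered in DMSO and left 24 h at 37C, 5% CO2, qHTS titration format.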
ELG1 genotoxic = inducers of genotoxicity in HEK293T ELG1-luciferase cells; AID 504466; hit rate 1.3% among 330,000; Potency, µM (doses to about 46 µM), for inactives: at the highest dose activity change, positive = activation, actives largely listed as activators; HEK293T ELG1-luciferase reporter, luminescence, 16 h; also: % of control where 0% means no effect; nearly all actives have a fitted effect of over 60% in size
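DMSO vehicle served as control against compound-treated ELG1-luciferase HEK293T cells; exposure lasted 16 hr at 37 °C and 5% CO2, followed by ONE-Glo luminescence detection after 30 min.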
SMN2 splice up = increases expression of the SMN2 splice variant | HEK293 SMN2-luciferase splicing reporter, luminescence, 30-36 h | Potency, µM (top dose mostly 46.1 µM), for the others: at the top dose activity change, positive = activation, hits mostly activators | hit rate 2.8% among 210,000; also: % of control where 0% means no effect; nearly all actives have a fitted effect of over 55% in size
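HEK293 cells carry an SMN2 […]–luciferase reporter in which exon 7 inclusion puts luciferase in frame. Cells were plated 10-12 h before compound addition, then incubated 30-36 h at 37C. ONE-Glo luminescence was read; sodium butyrate at 4.5 mM final served as control.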
Starred values were filed as active, the others as inactive; u = inconclusive; x = no result shown; [ ] = dose if it differs, or a comment. Calls follow the shape of the dose curve; as a rule, active = well fitted curve in the direction sought with a large enough effect; inconclusive = small, poorly fitted or top-dose-only effect, or another doubt; inactive = no such curve, though single readings can be large; an effect the other way counts as inactive or inconclusive. Potency is read from the fitted curve at half-maximal effect.

SMILES	KinaseGlo FLuc	Rab9 prom act	FLuc counter	NPC1 promoter act	ELG1 genotoxic	SMN2 splice up
NS(=O)(=O)c1cccc(NC(=O)/C=C/c2cccs2)c1	-4.2%	u	7.57µM*	u	16.9%	u
O=C(COC(=O)c1cccs1)NC1CCCCC1	-4.0%	5.2%	21.3µM*	1.9%	-0.8%	0.5%
CCN(CC)CCN(C(=O)c1ccco1)c1nc2c(C)c(C)ccc2s1	x	x	-10.0%	x	x	x
Cc1cc(C)n(-c2ccc(NC(=O)C3CCCCN3C(=O)c3ccoc3C)cc2)n1 (centres undefined)	x	-4.6%	4.2%	-6.7%	-1.7%	x
Cc1cccc(/C=C\c2nc3ccccc3c(=O)[nH]2)c1	u	u	0.849µM*	u	10.3µM*	2.82µM*
COn1c(-c2ccccc2)nc2ccc(Cl)cc21	-6.9%	u	12µM*	u	14.2%	28.5%
COc1ccc(CSC2=C(C#N)C(=O)NC3(CCCCC3)S2)cc1	-2.7%[7.66 µM]	x	x	x	x	-3.9%[9.22 µM]
O=C(CSc1ncn[nH]1)c1cc2ccccc2o1	-0.2%	19.2%	u	-2.7%	2.9%	-2.3%
Cc1cccc(-n2cc(CN3CCN(Cc4nccn4C)CC3)c(-c3cccc(F)c3)n2)c1	x	8.0%	26.9µM*	3.1%	-0.6%	x
CCOC(=O)c1ccc(N/C=C2/CCCC(C)C2=O)cc1 (centres undefined)	-11.6%	2.51µM*	5.36µM*	3.16µM*	4.11µM*	u
NC(N)=NC(=O)c1nc(Cl)c(N2CCCCCC2)nc1N	-2.8%	u	4.26µM*	u	16.4µM*	8.2%
Cc1cc(C)nc(NC(=O)/C=C/c2ccccc2Cl)c1	1.1%	u	3.01µM*	u	u	12.6µM*
Cc1cc(OCC(=O)NNC(=O)c2ccncc2)ccc1C(C)C	x	-4.0%	8.49µM*	-2.0%	1.9%	x
O=C(c1ccco1)N1CCN(C(=O)c2ccc(-c3ccc(Cl)cc3)o2)CC1	x	8.5%	16.9µM*	1.3%	-7.3%	x
C[C@@H]1O[C@@H](O[C@@H]2[C@@H](O)[C@H](OCCc3ccc(O)c(O)c3)O[C@H](CO)[C@H]2OC(=O)/C=C/c2ccc(O)c(O)c2)[C@H](O)[C@H](O)[C@H]1O	x	x	x	x	2.6%	x
NC(=S)c1ccc[n+]([C@@H]2O[C@@H](COP(=O)([O-])OP(=O)(O)OC[C@H]3O[C@@H](n4cnc5c(N)ncnc54)[C@H](OP(=O)(O)O)[C@@H]3O)C(O)C2O)c1 (some centres undefined)	x	-5.8%[46.1 µM]	x	3.0%[46.1 µM]	x	x
Cc1cc(N2CCCC2)ccc1/C=C1\NC(=S)N(C)C1=O	-4.9%	3.16µM*	13.5µM*	u	9.6%	x
Cc1cccc(CNc2ncnc3ccc(-c4cccc(Cl)c4)cc23)c1	x	-2.4%	0.9%	-1.6%	x	x
CCOC(=O)c1cc2c(C)n(-c3ccc(OCC)cc3)c(C)c2ccc1=O	-1.1%	-3.7%	16.9µM*	0.5%	-8.9%	-31.6%
Cc1ccc2[nH]cc(CCNC(=O)c3ccc4c(c3)OCO4)c2c1	x	-3.2%	u	10.7%	-6.3%	x
COc1ccc(N(CC(=O)NCCSc2ccccn2)S(C)(=O)=O)cc1	-0.1%	-4.2%	5.6%	0.3%	4.4%	-5.7%
COc1cccc(NC(=O)c2oc3ccccc3c2NC(=O)C(C)(C)C)c1	3.1%	-3.4%	-0.1%	0.6%	-6.8%	-15.5%
CCc1ccc(NC(=O)C(=O)NCC(c2cccnc2)N2CCN(c3ccc(F)cc3)CC2)cc1 (centres undefined)	x	x	-3.3%	x	x	x
COc1ccc(NC(=O)CNC(=O)c2ccco2)cc1	x	25.9%	-14.9%	24.7%	u	x
CC(=O)c1ccc(NC(=O)NC2CCCCCCC2)cc1	x	1.78µM*	12µM*	1.58µM*	8.2µM*	x
SMILES	KinaseGlo FLuc	Rab9 prom act	FLuc counter	NPC1 promoter act	ELG1 genotoxic	SMN2 splice up
Clc1ccc(-n2ncc3c(N4CCCC4)ncnc32)cc1	-1.7%	0.316µM*	0.338µM*	0.501µM*	0.184µM*	-74.9%
CC(=O)c1cccc(NC(=O)NC2CCCCC2)c1	12.4%	-5.1%	u	2.7%	1.3%	12.8%
Cc1ccc(NC(=O)c2cc(-c3ccc(F)cc3)on2)cc1C	0.7%	3.1%	0.1%	2.1%	15.4%	-0.9%
COCCn1c(C)cc(O)c(C(c2ccc(Cl)cc2)N2CCN(c3ccccc3)CC2)c1=O (centres undefined)	x	x	-3.3%	x	x	x
CCCc1ccc(OC(=O)CSc2nnc(-c3cccs3)o2)cc1	x	x	-3.5%	x	x	x
COc1ccccc1NC(=O)Cn1c(=O)n(Cc2ccco2)c(=O)c2oc3ccccc3c21	x	x	-9.3%	x	x	x
Cc1[nH]n(C(N)=S)c(=O)c1N=Nc1ccc(Br)cc1	x	2.82µM*	2.39µM*	3.55µM*	u	x
O=C(N/N=C/c1cccnc1)c1ccc2ccccc2c1O	x	26.9%	5.36µM*	12.8%	u	x
CCc1nn(-c2ccccc2)c2nc(-c3cccc(OC)c3)c3cc(OC)c(OC)cc3c12	x	x	1.5%	x	x	7.6%
Cc1cc(O)c(C)c2c1CC[C@H]1[C@H](C)C(=O)O[C@H]21	0.3%	x	x	x	x	0.0%
O=C(Nc1nccs1)c1ccccc1Br	x	27.4%	u	5.9%	7.4%	x
CCc1ccc(OCC(=O)O/N=C(\N)c2ccccn2)cc1	x	3.16µM*	9.53µM*	3.16µM*	7.3µM*	x
c1ccc(Nc2ncnc3c2oc2ccccc23)cc1	0.7%	x	21.3µM*	x	x	-0.3%
COC(=O)/C=C\c1cc(O)ccc1O	-1.4%	x	x	x	x	x
Cc1ccc(N=Nc2ccc(O)c3ncccc23)cc1	-6.9%	-2.5%	2.9%	12.8%	u	-91.3%
NC(=O)CN1C(=O)C(=O)N(Cc2cccc(C(F)(F)F)c2)C1=O	x	-4.1%	-0.5%	2.2%	1.3%	x
O=C(O)c1ccc(N=NN2CCCCCC2)cc1	-2.3%	0.316µM*	10.7µM*	u	7.2%	4.47µM*
COc1cc2oc(-c3ccc(O)cc3)cc(=O)c2c(O)c1OC	x	-0.2%	19µM*	23.6%	u	x
CCOC(=O)CN1N=C(/C=C/c2ccc(C)cc2)CCC1=O	-1.5%	-4.9%	u	0.7%	3.7%	9.1%
COc1ccc(/C=C2\SC(N3CCCCC3)=NC2=O)cc1	x	u	10.7µM*	u	10.3%	x
O=[N+]([O-])c1cccc(/C=N/N2CCN(c3ccccn3)CC2)c1	x	3.16µM*	u	u	17.0%	x
CCOC(=O)N1CCc2c(sc(NCc3ccc(N(CC)CC)cc3)c2C(=O)Nc2cc(OC)ccc2OC)C1	x	x	-17.7%	x	x	x
COc1cccc(NC(=O)c2ccccc2-c2nc(-c3ccccc3)no2)c1	-4.0%	-1.2%	u	-0.2%	5.7%	-13.5%
